Screening data: PubChem BioAssay, The Scripps Research Institute Molecular Screening Center
Most compounds without a hit are left out; they make up all but 0.84% or so of the library.
NCOA2 inhibitor: human SRC2 (NCOA2) inhibition; hit rate 0.17% among 370,000; Q15596; inhibition, % at 9 µM; HEK293 GAL4-SRC2 luciferase reporter, luminescence; AID 651957;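 active = inhibition above the mean inhibition of all tested compounds plus 3 SD, set per campaign, cut at about 52% in these data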;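 also: 0% = DMSO treated cells and 100% = cells given Gossypol at 36 µM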
NR5A2 inv ag: suppresses constitutive activity of human LRH-1. O00482. HEK293T StAR-luciferase reporter, LRH-1 transfected, 24 h. inhibition, % at 3.6 µM. hit rate 0.13% among 360,000;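 active = inhibition above the mean inhibition of all tested compounds plus 3 SD, cut at about 73% in these data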;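 also: 0% = DMSO wells and 100% = reporter-only cells lacking LRH-1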
Target sequence (O00482 whole entry, looked up): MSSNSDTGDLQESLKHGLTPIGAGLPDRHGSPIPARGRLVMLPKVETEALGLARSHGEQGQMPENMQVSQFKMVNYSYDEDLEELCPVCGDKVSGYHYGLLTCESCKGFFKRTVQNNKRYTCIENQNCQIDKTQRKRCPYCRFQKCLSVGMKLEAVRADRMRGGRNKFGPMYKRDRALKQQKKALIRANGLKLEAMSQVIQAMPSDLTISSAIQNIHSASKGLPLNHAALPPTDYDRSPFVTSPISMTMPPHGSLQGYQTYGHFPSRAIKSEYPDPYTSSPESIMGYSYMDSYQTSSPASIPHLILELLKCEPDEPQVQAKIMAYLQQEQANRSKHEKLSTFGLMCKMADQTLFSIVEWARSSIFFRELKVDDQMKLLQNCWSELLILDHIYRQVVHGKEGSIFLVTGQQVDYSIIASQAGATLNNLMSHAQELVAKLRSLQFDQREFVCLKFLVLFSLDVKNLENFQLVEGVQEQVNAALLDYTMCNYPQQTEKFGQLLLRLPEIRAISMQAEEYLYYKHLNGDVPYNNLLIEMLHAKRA
SRC3 inh: inhibits human SRC3 coactivator; Q9Y6Q9; HEK293 GAL4-SRC3 luciferase reporter, luminescence; inhibition, % at 3.6 µM; hit rate 0.17% among 360,000; AID 588352;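 active = inhibition above a per-campaign cutoff, the mean of all compounds plus 3 SD, cut at about 60% in these data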;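 also: 0% = DMSO-treated cells and 100% = gossypol-treated cells at 36 µM; higher means less SRC3-driven luciferase light from the GAL4 reporter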
NR2F2 inh: blocks human COUP-TFII nuclear receptor | HEK293T NGFI-A luciferase reporter, luminescence | inhibition, % at 8.6 µM | hit rate 0.7% among 370,000 | AID 686940;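 active = inhibition above a per-plate cutoff, mean inhibition of test wells between control levels plus 3 SD, cut at about 38% in these data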;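 also: cells cotransfected with COUP-TFII expression vector driving the NGFI-A reporter; 0% = median of COUP-TF2 test wells and 100% = reporter-only cells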
SRC1 inh: human NCOA1 inhibition; Q15788; HEK293 GAL4-SRC1 luciferase reporter, luminescence; inhibition, % at 3.6 µM; hit rate 0.12% among 360,000; AID 588354;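 active = inhibition above the campaign mean plus 3 SD, with each screening campaign given its own cutoff, cut at about 60% in these data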;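 also: 0% = DMSO treated cells and 100% = gossypol at 36 µM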
VP16 Luc counter: inhibits VP16 reporter, flagging COUP-TFII antagonist hits | shares compounds with NR2F2 inh | HEK293 Gal4-VP16 luciferase reporter, luminescence | inhibition, % at 8.5 µM | hit rate 25% among 2,500 | AID 687007; in the data active = inhibition above about 13%
COUP-TFII conf: COUP-TFII (NR2F2) inhibition, confirmation assay. inhibition, % at 8.5 µM. shares compounds with NR2F2 inh. HEK293 NGFI-A luciferase reporter, luminescence. hit rate 45% among 2,500;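 active = mean inhibition over three repeats above a set limit taken from the earlier primary screen, cut at about 38% in these data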;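 also: 100% = cells given the luciferase reporter alone without the COUP-TF2 vector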
An asterisk follows results filed as active; x = no result shown.

SMILES	NCOA2 inhibitor	NR5A2 inv ag	SRC3 inh	NR2F2 inh	SRC1 inh	VP16 Luc counter	COUP-TFII conf
CCC(C)(C)C1CCc2[nH]nc(C(=O)NC3CCCC3)c2C1 (centres undefined)	-6	-7	-44	6	1	x	x
O=S(=O)(c1ccc(F)c(F)c1F)N1CCN(c2ncnc3sccc23)CC1	21	27	-8	40*	11	-2	32
COc1ccccc1CNc1nc(NCc2ccccc2SC)c2sccc2n1	9	15	14	34	10	x	x
COc1ccc(NC(=O)c2cc(C3CCCCN3C(=O)c3ccc4c(c3)CCO4)on2)c(C)c1 (centres undefined)	4	11	-5	0	17	x	x
Cc1ccc(Cc2c(-c3ccco3)nc3c4ccccc4ccn23)cc1	-18	38	-1	41*	25	-107	19
O=C(C(=O)N1CCN(S(=O)(=O)c2ccc(OC(F)(F)F)cc2)CC1)c1cccc(C(F)(F)F)c1	-3	x	x	4	x	x	x
Cc1nc2cc(C(=O)N3CCN(C(=O)C(C)(C)C)CC3)ccc2n1C1CCCC1	23	x	x	10	x	x	x
O=C(Nc1nc2cc3c(cc2s1)OCCO3)c1cccc(N2C(=O)CCC2=O)c1	-25	-8	-57	-24	-57	x	x
CCOc1ccc(CN2CCN(C(=O)c3ccccc3)CC2)cc1	12	12	7	25	-3	x	x
Cc1cc(C)cc(N(C(=O)c2csnn2)C(C(=O)NC2CCCC2)c2ccccn2)c1 (centres undefined)	1	-8	2	-4	-33	x	x
Cc1onc(-c2ccccc2Cl)c1C(=O)Nc1cccc2cccnc12	-3	39	-93	43*	-87	4	33
CCOc1ccccc1NC(=O)c1ccc(CN2CCc3ccccc3C2)cc1	0	37	-14	9	1	x	x
Cc1cc(C2=NNC(=NC3CC3)SC2)c(C)n1Cc1ccco1	83*	76*	83*	89*	76*	77*	103*
Nc1nc2ncccc2cc1C(=O)NC1CC1	2	x	x	2	x	x	x
Cc1ccc(S(=O)(=O)CC2CSc3nc(N)cc(=O)n32)cc1 (centres undefined)	3	-2	-5	-8	-13	x	x
CCOC(=O)c1ccc2nc(Nc3nc4ccc(F)cc4s3)sc2c1	19	16	35	-2	10	x	x
CCOc1ccc(-c2noc(CCCC(=O)NCC3CCCO3)n2)cc1OC (centres undefined)	1	0	-24	16	6	x	x
Nc1ccc(-c2nc3ccc(C(=O)O)cc3s2)cc1	34	-7	33	42*	9	-96	-24
Cn1c2ccccc2c(=O)c2cc(C#CC3(O)CCCCC3)ccc21	6	9	19	45*	17	-67	38*
CC(=O)c1c(C)[nH]c(C(=O)COc2cc(C)ccc2C(C)C)c1C	44	46	23	69*	24	8	66*
COc1ccc(OCCNC(=O)c2ccc3nc(C)c(N(C)C(=O)CCc4ccccc4)n3c2)cc1	45	-1	1	85*	13	-15	3
C#CCN(C[C@@H]1[C@@H](OC(=O)NCc2ccccc2F)[C@@H](OC(=O)NCc2ccccc2F)Cn2c(=O)ccc(=O)n21)S(=O)(=O)c1ccc(C)cc1	22	25	36	63*	5	23*	37
CN(Cc1ccccc1)C(=O)c1cccc(NC(=O)Cc2ccc(NC(=O)C3CCN(C(=O)CCc4ccccc4)CC3)cc2)c1	31	7	8	70*	15	5	43*
O=C(Nc1ccc(Cc2ccncc2)cc1)c1ccc(S(=O)(=O)N2CCCC2)cc1	13	27	26	69*	22	11	52*
Cc1cc(C(F)(F)F)n(-c2nc(C(=O)NN)cs2)n1	-29	5	7	37*	3	-6	-4
SMILES	NCOA2 inhibitor	NR5A2 inv ag	SRC3 inh	NR2F2 inh	SRC1 inh	VP16 Luc counter	COUP-TFII conf
COc1ccc(C(=O)NNC(=O)c2ccccn2)cc1	36	-101	-8	46*	-42	-112	-64
C#CCN(C[C@@H]1[C@@H](OC(=O)NCc2ccccc2F)[C@@H](OC(=O)NCc2ccccc2F)Cn2c(=O)n(CCCCCC)c(=O)n21)S(=O)(=O)c1ccc(C)cc1	0	16	-7	1	-2	x	x
CN(C)CCCN1C(=O)c2cccc3cccc(c23)C1=O	-16	-14	2	-4	2	x	x
COc1ccc(NC(=O)c2ccc(CN3CCN(c4ccccc4)CC3)cc2)cc1	-10	-1	-26	48*	-10	0	13
O=C(O)CCCCCCCCc1cn(Cc2ccc(C(=O)c3ccccc3)cc2)nn1	-11	-3	3	-1	-4	x	x
COc1ccc(OCC(=O)Nc2ccc(N3CCN(C(=O)c4ccccc4)CC3)c(Cl)c2)cc1	25	33	32	59*	9	-7	31
COc1ccc(-c2c[n+]3c(n2-c2ccccc2)CCCCC3)cc1	10	40	33	33	36	x	x
CC(C)(C)c1ccc(C#C[C@@H]2C=C[C@H]3OC(=O)CC/C=C/CCC(=O)OC[C@H]3O2)cc1	24	x	x	25	x	x	x
Cc1ccc(C(=O)O/N=C(\N)c2ccccn2)c(C)c1	77*	72	70*	78*	57	65*	84*
CSc1ccccc1OCc1cc(C(=O)N2CCC(c3ccncc3)CC2)no1	16	31	4	58*	5	-3	51*
O=C(c1ccccc1)c1ccc(Cn2cc(CCCO)nn2)cc1	2	20	3	37*	6	6	13
O=C(NCCc1ccccc1)C1CCN(c2ncccn2)CC1	-64	-24	-6	-18	-27	x	x
NC(Cc1ccc(Cl)cc1)c1csc(NC(=O)NCCc2ccccc2)n1 (centres undefined)	3	-14	-13	-9	15	x	x
COC(=O)[C@]12C[C@H](CC(=O)NCCC(C)C)C(=O)N(Cc3ccccc3)C1=C[C@H](C1CCCC1)O[C@@H]2C	-31	x	x	13	x	x	x
Cc1ccc(-c2cc(C(=O)NN=C/C=C/c3ccco3)[nH]n2)cc1C	-10	x	x	3	x	x	x
COc1cc(NC(=O)c2c(-c3ccccc3Cl)noc2C)c2ncccc2c1	-27	-4	6	23	5	x	x
CCOCCCNCc1cc(Cl)cc(Cl)c1OCC	-18	-16	7	4	-17	x	x
COC(=O)c1c(-c2ccc(N(C)C)cc2)sc2ccc(OC)cc12	61*	28	-16	57*	0	24*	49*
C[C@@H]1ON(C)[C@H]2C[C@H]3c4[nH]c5c(-c6ccc(Cl)cc6)cccc5c4CCN3C(=O)[C@@H]12	-12	x	x	-21	x	x	x
COC(=O)c1c(C)n(-c2ccc(OC)cc2)c2ccc(O)cc12	47	-1	39	39*	21	-7	8
CC1=CC(=O)C(C(C)C)=C/C1=N\OS(=O)(=O)c1ccc(F)cc1	x	x	x	92*	x	29*	15
C[C@@H]1ON(C)[C@H]2C[C@H]3c4[nH]c5c(-c6cccc(Cl)c6)cccc5c4CCN3C(=O)[C@@H]12	20	x	x	4	x	x	x
